± gives the standard deviation of the averaged measurements. Whole data set: some 25,000 sequences, median “ln(normalized median fluorescence intensity)” near 8.6, cut for the highest 2% near 10. This is one part of a sample in which the highest values are shown more often than they occur.
test system: PfAP2-EXP AP2 domain (GST-tagged); assay: gcPBM binding intensity (ln(normalized median fluorescence intensity)); higher = stronger DNA binding
Method in brief: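 Binding of GST-tagged P. falciparum DNA-binding domains, expressed in E. coli and used at about 25 μg on average, was carried out for 1 h in 1× PBS containing 1% milk, 0.2 mg/ml BSA, 0.5% salmon testes DNA and 0.03% Triton X-100. The target was an Agilent 4 × 180k array of primer-extended double-stranded 36-bp intergenic genomic probes plus negative controls, read with Alexa488 anti-GST antibody at 488 nm. Binding intensity is the highest Masliner-normalised natural-log median intensity across replicate spots of either probe orientation.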

“GAATAATCTAGAAACACACAAACACGACAAAAGAAA [CACACA_site4135]” and “TTTTGTTCTAATATGGGAACATAAATATTAAATATA [CACACA_negctrl_site1787]” are within error of each other in “gcPBM binding intensity (ln)” value: 8.93 ± 0.55 for the first, 8.22 ± 0.45 for the second.

Going from “ATTTTATTTTTTCACACACACATATATATATATATA [CACACA_site3334]” to “TATTTTATATTTCATTTGTTATTTTTCTTGGTTCTA [CACACA_negctrl_site33]”, the “gcPBM binding intensity (ln)” value falls from 10.2 ± 0.32 to 8.63 ± 0.57.

“TTTTTTTTTTTGGTTACACACATTTGTATATTCTCA [CACACA_site134]” and “TTTCTTTCTTCACATATATATATATATATATTTATA [TGCATGCA_negctrl_site341]” are within error of each other in “gcPBM binding intensity (ln)” value: 8.69 ± 0.49 for the first, 8.83 ± 0.3 for the second.

“TTTGTTATGGTTTTCTCACACATATATATATATATA [CACACA_site4617]” and “TCATTTTATTTTTTCACACACACATATATATATATA [CACACA_site3333]” are within error of each other in “gcPBM binding intensity (ln)” value: 10.4 ± 0.36 for the first, 10.1 ± 0.33 for the second.

Compared with “CATATTTGCACTTTCACACATAAATATATAACTATA [CACACA_site6016]”, “TTTGTAACTTCTTTCACACATATATATATATATATA [CACACA_site5603]” is higher in “gcPBM binding intensity (ln)” value: 8.91 ± 0.31 for the first, 10.3 ± 0.47 for the second.

“TTATTTTTATATTTCACACACATATACTTTTACATA [CACACA_site4097]” and “TGTATATTTGTTGTTACACACATATATTTTTTTTTT [CACACA_site128]” are within error of each other in “gcPBM binding intensity (ln)” value: 8.8 ± 0.47 for the first, 8.53 ± 0.3 for the second.

Going from “TTTTTTTTTTTTGTCACACATATATTTGTATTTATA [CACACA_site5234]” to “TATTTGTTGTGAGTCACACATATATATATATATATA [CACACA_site4240]”, the “gcPBM binding intensity (ln)” value rises from 8.58 ± 0.38 to 10.3 ± 0.42.

“TAAAATATTGTTATTACATGCAACCTTATGAAAAAT [TGCATGCA_site706]” and “GTATAAAAGTTATATACACACAACAGAATTACATAT [CACACA_site6212]” are within error of each other in “gcPBM binding intensity (ln)” value: 8.94 ± 0.17 for the first, 8.68 ± 0.49 for the second.

“TCTTAATATGGTAATACACACTAATATACTTTTGTT [CACACA_site4969]” and “TTTTGTTTGTTCGTGACTACATTATGTTGTAAATAC [CACACA_negctrl_site604]” are within error of each other in “gcPBM binding intensity (ln)” value: 8.55 ± 0.31 for the first, 8.78 ± 0.38 for the second.

“TATACATTTATGTACACACACATATAGGTATATTTA [CACACA_site7408]” and “AATTATAAAAAAAAAAAAAAAAAAAAAAACTAAATG [CACACA_negctrl_site1379]” are within error of each other in “gcPBM binding intensity (ln)” value: 8.47 ± 0.099 for the first, 8.11 ± 0.47 for the second.

Compared with “TTTATTTTTTGTGGCACACAGAAGAAACAAGAACAA [CACACA_site1696]”, “TGAACAATATATAATAGTACATATTTATTTTTTTCT [XGTACX_site4256]” is lower in “gcPBM binding intensity (ln)” value: 9.12 ± 0.35 for the first, 8.13 ± 0.2 for the second.

“CTTAAAAAAAAAAAATGTACACATAAAAAAAATACA [XGTACX_site6700]” and “TTGTTGATTGTTATTTATCATTAGATGTAAAATATG [CACACA_negctrl_site927]” are within error of each other in “gcPBM binding intensity (ln)” value: 8.52 ± 0.35 for the first, 8.39 ± 0.3 for the second.

“TATAAAATGTAATCTGAACACACATATTTTTTTAAT [CACACA_site8521]” and “ATATTGAATTCCAACACATGCAAAACTTTCGGTTTT [TGCATGCA_site485]” are within error of each other in “gcPBM binding intensity (ln)” value: 8.11 ± 0.37 for the first, 8.8 ± 0.38 for the second.

Compared with “TCATATTATAAAAAATGTACAAGGAAAAAATATATA [XGTACX_site337]”, “ATATTTATGAAGTTCACACATATATATATATATATA [CACACA_site5954]” is higher in “gcPBM binding intensity (ln)” value: 9.06 ± 0.58 for the first, 10.3 ± 0.52 for the second.

“TATTTATTCTCCAACACACACACATATATATATATA [CACACA_site2894]” and “TTTATTCTCAAACACACACACATATATATATATATA [CACACA_site2895]” are within error of each other in “gcPBM binding intensity (ln)” value: 10.1 ± 0.43 for the first, 10.2 ± 0.51 for the second.

“TTTTTATATATATTCTCACACACTTTTTATTTTAAC [CACACA_site657]” and “TTTTCATTTTTCTTTACACACATATATTTATTTATA [CACACA_site7119]” are within error of each other in “gcPBM binding intensity (ln)” value: 8.7 ± 0.46 for the first, 8.94 ± 0.4 for the second.

“ATATATTTTATACATACACACATATATATATTTTTT [CACACA_site3940]” and “ATTTTATTTTCATATGAACACACATATATATATTAT [CACACA_site8741]” are within error of each other in “gcPBM binding intensity (ln)” value: 8.66 ± 0.33 for the first, 9.15 ± 0.47 for the second.

Going from “ATTTTATTTTCTCACACACACATATATATATATATA [CACACA_site5781]” to “TATTTATTCTCCAACACACACACATATATTTATATA [CACACA_site7376]”, the “gcPBM binding intensity (ln)” value falls from 10.4 ± 0.4 to 8.69 ± 0.53.

Compared with “TATACACATATTTTTACACACATATTTTTTCATATA [CACACA_site7244]”, “TTTTCATTTTTCTTTACACACATATATATATATATA [CACACA_site2236]” is higher in “gcPBM binding intensity (ln)” value: 8.7 ± 0.38 for the first, 10.2 ± 0.31 for the second.

“AACATATTTATATACACACACATATTTATATGAAAT [CACACA_site6268]” and “TCGTGTTTTAAAAAAATGAAGAAAAGTAAAAAAAAA [XGTACX_negctrl_site23]” are within error of each other in “gcPBM binding intensity (ln)” value: 8.39 ± 0.33 for the first, 8.46 ± 0.67 for the second.

“AGGATAATATACAAAAGTACATAAAACTAAAAAAAC [XGTACX_site605]” and “AAAAATATAACCGTTACACACAAAATAATATGAGAA [CACACA_site3773]” are within error of each other in “gcPBM binding intensity (ln)” value: 9.01 ± 0.24 for the first, 8.72 ± 0.43 for the second.

“ATATTTATTTATTTATGTACGCACACAGTTGATATT [XGTACX_site5808]” and “TTTTTTTTATTTTGTTGTACGCTTATTTGTATATAT [XGTACX_site7325]” are within error of each other in “gcPBM binding intensity (ln)” value: 8.92 ± 0.4 for the first, 8.95 ± 0.45 for the second.

From the supplement of paper PMC11417369
